CHO-K1 Ca ag: nonselective activator or artifact in parental CHO-K1 cells; Fluo-8 calcium fluorescence; scaled to maximal ATP response, vehicle zero; activation, % at 3 µM; actives 0.48% (n = 360,000); AID 602248; in the data active = activation above about 15%;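 note: untransfected CHO-K1 host cells lacking M1 receptor as counterscreen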
TMEM16A inh: inhibitors of mouse TMEM16A calcium-activated chloride channel; actives 1.2% (n = 310,000); normalized B-score (activity score, 25-100; higher = stronger inhibition) at 10 µM; HEK293 TMEM16A/YFP iodide influx fluorescence, ionomycin; Q8BHY3;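 active = ratio plate-corrected score three or more library SD toward inhibition, starting fluorescence score within five deviations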;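 note: score derived from kinetic fluorescence span divided by baseline fluorescence per well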
ANO1 activ: mouse TMEM16A channel activation, primary screen | actives 0.3% (n = 340,000) | HEK293 TMEM16A/YFP-H148Q/I152L, iodide quench fluorescence; active compounds read low | Q8BHY3 | AID 623877 | B-score at 10 µM;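 active = fluorescence-ratio B-score plate-corrected deviation score at least 3 library SD below zero, with starting fluorescence score within 5 deviations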;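 note: channel opened by trigger with iodide after compound preincubation; score built on the fluorescence ratio of max minus min over baseline; more negative score means more quench and so TMEM16A activation or potentiation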
M1 PAM parental: nonselective activator or artifact in parental CHO-K1 calcium assay. ATP EC20, Fluo-8 calcium fluorescence; 0% at ATP EC20, 100% at ATP max. activation, % at 3 µM. actives 0.02% (n = 360,000);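 active = activation above the run cutoff, the mean activation of all test compounds plus 3 SD, cut at about 40% in these data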;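 note: peak over basal fluorescence ratio in a 140 s read after ATP addition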
CHO-K1 Ca antag: counter-screen for M1 antagonists: effect in parental CHO-K1 cells; inhibition, % at 3 µM; AID 602250; ATP-induced calcium, Fluo-8 fluorescence; actives 0.6% (n = 360,000);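 active = inhibition above a per-plate cutoff, the plate's mean sample inhibition plus 3 SD, cut at about 24% in these data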;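 note: 0% = DMSO plus EC80 ATP and 100% = DMSO alone without ATP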
NTR1 agonist: activates human neurotensin receptor 1. P30989. NTR1-U2OS beta-arrestin-GFP spot imaging, agonist mode. activation, % at 20 µM. actives 0.17% (n = 330,000). AID 493036;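 active = activation at or above 40% of the spot to cytoplasm intensity ratio, with at least 20 cells analyzed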;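 note: 0% = DMSO without peptide and 100% = 100 nM NTR1 peptide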
Active calls of the source: *; i = inactive; x = not tested or not shown. A selection: hits, their analogues and other compounds. The true share with any hit is near 2.2%.

SMILES	CHO-K1 Ca ag	TMEM16A inh	ANO1 activ	M1 PAM parental	CHO-K1 Ca antag	NTR1 agonist
COc1ccc(CCN2C(=O)CS/C2=N\NC(=O)c2cccs2)cc1OC	18*	i	i	10	0	0
O=C(Nc1ccc(Cl)cc1)Nc1ccccc1NS(=O)(=O)c1cccs1	16*	100*	i	-2	34*	0
CCOc1ccc(-c2c(=O)n(OCc3ccc([N+](=O)[O-])cc3)c3ccccc3[n+]2[O-])c(OCC)c1	20*	i	i	14	5	-1
CN(CCOc1ccc(Cl)cc1)C(=O)c1cc(-c2ccco2)nc2ccccc12	9	i	i	-3	24*	21
CCn1c(SCC(=O)Nc2ccccc2)nnc1-c1cccs1	1	i	i	-5	3	6
C/C(=N\O)c1sc(-c2ccccc2)nc1C	20*	x	i	2	5	x
CCCCc1c(-c2cccc(Br)c2)ncn1CCc1ccccc1OC	13	x	x	28	-9	x
COC(=O)C1=C(C)Nc2ncnn2C1c1ccc(OC(=O)c2ccccc2)cc1 (stereo unspecified)	0	i	i	5	-17	0
CC1CCN(CC(=O)Nc2ccc3c(c2)OCO3)CC1	17*	x	i	5	3	-1
CCCc1c(O)nc(SCCN(CCC)CCC)[nH]c1=O	0	i	i	-9	27*	2
COC(=O)c1cc2c(ccn2-c2ccc(F)cc2)n1Cc1cccc(OC)c1	0	i	i	-1	12	10
O=c1oc2ccccc2c(Nc2ccc(Cl)cc2)c1[N+](=O)[O-]	12	i	i	4	-4	2
Cc1nc(C(F)(F)F)ccc1C(=O)N1CCC1(C)C(=O)NCc1cccs1 (stereo unspecified)	0	x	x	-11	7	x
Cc1cc(NC(=O)c2ccc3sc([C@@H]4O[C@H](CO)[C@H](O)[C@H](O)[C@H]4O)nc3c2)no1	0	x	x	-1	7	x
CCC1CCC2(CC1)NC(CO)(CO)CO2 (stereo unspecified)	1	i	i	19	-28	2
O=C(c1ccc(S(=O)(=O)Nc2ccc(F)cc2)cc1)N1CCN(c2ccccn2)CC1	17*	i	i	-12	10	1
Cc1ccc([N+](=O)[O-])cc1NC(=O)CN1CCC(C)CC1	1	i	i	7	-6	-1
C[C@@H]1CN([C@H](C)CO)C(=O)c2cc(C3=CCCCC3)cnc2O[C@@H]1CN(C)Cc1ccccc1C(=O)O	0	x	x	17	-4	x
COc1ccc(/C=C/C2=CC(C)(C)NC(=S)N2)cc1OC	0	i	i	-15	26*	7
CC1CN(Cc2nc3c(c(=O)n(C)c(=O)n3C)n2CCN2CCOCC2)CC(C)O1 (stereo unspecified)	0	x	i	-2	-4	x
CN1OC[C@@H]2CN(S(=O)(=O)c3ccccc3)[C@H](c3ccccc3Br)C[C@@H]21	0	x	x	10	12	x
CC1(C)CC(=O)C(C(c2ccncc2)C2C(=O)CC(C)(C)CC2=O)C(=O)C1	0	i	-14*	-2	-1	0
CCN(CC)c1ccc(/C=C2/C(=O)c3ccc(C(=O)O)cc3C2=O)cc1	62*	i	i	-10	56*	x
CCNC(=O)c1cc(Br)ccc1Cl	0	i	i	10	24*	-3
O=C(CSc1n[nH]c(=O)n1C1CC1)Nc1cc(Cl)ccc1Oc1ccccc1	8	i	i	4	25*	4
SMILES	CHO-K1 Ca ag	TMEM16A inh	ANO1 activ	M1 PAM parental	CHO-K1 Ca antag	NTR1 agonist
CCCN(CCC)c1ncnc2nc[nH]c12	0	i	i	-4	29*	0
Cc1cc(NC(=O)CSc2nc3cc(Cl)ccc3c(=O)n2C(C)C)no1	0	x	i	2	-1	5
C=CCn1cnnc1SCC(=O)Nc1cccnc1Cl	x	x	x	x	x	1
Cc1ccc(CNC(=O)c2cc3c(=O)n(C)c4ccccc4c3n2C)o1	2	i	i	-14	24*	7
Cc1ccc(S(=O)(=O)N2[C@@H](c3ccccc3F)C(C(=O)O)=CC[C@H]2c2cccc(Cl)c2)cc1	1	i	i	13	-11	8
COc1ccc(S(=O)(=O)Nc2ccc(CC#N)cc2)cc1	2	i	i	15	-9	-2
Cc1ccc(S(=O)(=O)N2CCN(c3ncnc4scc(-c5ccccc5)c34)CC2)cc1	0	x	-31*	-15	8	7
COc1ccc(C(=O)CCC(=O)N2CCN(c3cc(C)ccc3C)CC2)cc1	8	i	-5.8*	6	-9	1
CS(=O)(=O)c1ccccc1C(=O)Nc1ccccc1Cc1ccccc1	0	i	i	11	-8	2
CCOc1ccc(NC(=S)NNC(=S)Nc2cccc(C(F)(F)F)c2)cc1	0	i	i	-1	0	0
Cc1cccc(-n2ccnc2SCC(=O)Nc2cccc(S(=O)(=O)NC3=NCCC3)c2)c1C	1	x	i	8	0	0
CN(NS(=O)(=O)c1ccc(Cl)cc1)c1nc(C(F)(F)F)nc2ccccc12	2	100*	i	15	-2	0
OC[C@@H]1CN(Cc2ccc3c(c2)OCO3)C[C@H](n2cnc3c(NC4CC4)ncnc32)O1	1	x	x	-10	6	x
CSc1ccc(CN(C)C(=O)c2cccc(S(=O)(=O)N3CCN(Cc4ccccc4)CC3)c2)cc1	12	100*	i	-13	11	4
Nc1c(C(=O)NCc2ccc3c(c2)OCO3)nnn1CC(=O)Nc1ccc(Br)cc1	1	i	i	11	-2	1
COc1ccc2cc3c(N)nn(C(=O)C4CCC(C(C)(C)C)CC4)c3nc2c1 (stereo unspecified)	0	i	i	-8	4	42*
c1ccc(Cc2nnc(-c3ccccc3)o2)cc1	1	i	-6.8*	25	-22	12
Cc1cc(C)nc(/N=C(\N)Nc2ccc(OCc3ccccc3)cc2)n1	91*	100*	-7.8*	-12	89*	20
